SARS PLpro yeast = blocks SARS-CoV papain-like protease in a yeast assay. S. cerevisiae expressing SARS-CoV PLpro, growth rescue. Potency, µM (top dose mostly 32.9 µM), without a hit: top-dose activity, positive = growth rescue, actives largely listed as activators. 330,000 compounds, 0.19% hits; note: potency is the fitted concentration of half-maximal effect; 0% is about no effect; nearly all actives have a fitted effect of over 55% in size
NS1 function inh = influenza NS1 inhibition. Potency, µM (titrated, usually from 46.1 µM), inactives show at the top dose activity, positive = more growth. 270,000 compounds, 0.4% hits. AID 2326; note: potency is the fitted concentration of half-maximal effect; actives are rising curves; nearly all actives have a fitted effect of over 50% in size
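In this qHTS, NS1 from influenza A is expressed in budding yeast, where it slows growth. Cells are switched from glucose to 2% galactose medium (pH 6.0, -URA), treated with compound, and growth recovery is read at OD600.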
Shiga toxin inh = inhibitors of Shiga toxin in Vero cells. Vero cells, Shiga toxin protein synthesis inhibition reporter. inhibition, % at 38.7 µM. 290,000 compounds, 9.2% hits; in the data active = inhibition mostly above about 28%, no sharp cut-off; inactive = mostly below about 43%; note: 0% is about no effect
Cycloheximide cs = counter-screen for Shiga toxin inhibitors: cycloheximide protein synthesis inhibition | 300,000 compounds, 12% hits | max response, % | cell reporter, cycloheximide protein synthesis inhibition counterscreen; in the data active = max response mostly above about 13%, no sharp cut-off; inactive = mostly below about 14%; note: read at 38.3 µM for the half of the compounds with a filed dose; 0% is about no effect
Numbers without * were called inactive; u = inconclusive; x = no result shown; + = active, no number. Rows were chosen to be rich in hits. Some 12% of all compounds tested hit in one or more screens of this group. Unless noted, calls come from the whole dose curve.

SMILES | SARS PLpro yeast | NS1 function inh | Shiga toxin inh | Cycloheximide cs
CCN1C(=O)c2ccc(C(=O)Nc3ccc(O)cc3C)cc2C1=O | 1.3% | 1.8% | -18.5 | 6.0
CCN(CC)c1ccc(C(=O)OCC(=O)N2CCCC2)cc1 | -0.1% | -9.3% | 58.9* | 28.7*
O=C(CSc1nc2ccccc2[nH]1)N/N=C/c1ccncc1 | 0.0% | 0.6% | 16.2 | 6.4
O=C(c1cc(C2CC2)nn1-c1ccccc1)N1CCN(S(=O)(=O)c2c(F)cccc2F)CC1 | 9.7% | x | x | x
O=C(C[C@@H]1C/C=C\C[C@@H](Cc2ccc(F)cc2)C(=O)OC[C@@H](Cc2ccccc2)NC1=O)N[C@H](CO)Cc1ccccc1 | 3.2% | x | x | x
CCN(C(=O)CSc1ncccn1)c1cccc2ccccc12 | 0.6% | x | x | x
O=C(Nc1ccc(C(F)(F)F)cc1)c1ccc(NC(=O)C2CCCO2)cc1 (stereo not given) | 4.0% | 7.2% | 4.2 | -4.0
COc1ccc(CNC(=O)C2CCC(CNc3nc(=S)[nH]c4ccccc34)CC2)cc1 (stereo not given) | 1.0% | 3.9% | -5.1 | -3.2
Cc1cc2c3nonc3ccc2n1-c1ccccc1 | -1.0% | -14.2% | -11.2 | -1.7
O=C(OCCc1cc2ccccc2c(=O)o1)c1ccco1 | -2.4% | x | x | x
O=C(Nc1ccccn1)C(=O)Nc1ccccn1 | -1.1% | -2.8% | 39.5* | 30.0*
COc1ccc(N2CC(NC(=O)N(C)CCC#N)CC2=O)cc1 (stereo not given) | 1.2% | x | -5.0 | 2.6
CC(Sc1ncnc2ccccc12)C(=O)Nc1ccc2c(c1)OCO2 (stereo not given) | -7.9% | -47.4% | 9.7 | 3.9
CCOC(=O)CSc1nnc(NC(=O)c2ccco2)s1 | 16.0% | 6.2% | -2.1 | -3.8
COc1c(/C=N/NC(=O)c2ccccc2O)c(CCN(C)C(C)=O)cc2c1OCO2 | -18.5% | 6.6% | 56.5* | 16.1*
Cc1onc(-c2c(Cl)cccc2Cl)c1C(=O)Nc1ccc(N2CCOCC2)cc1 | 0.6% | 1.7% | -4.8 | -0.7
Cc1ccc(NC(=O)Cc2ccc3c(c2)CCCC3)cc1C | 4.1% | -4.8% | -13.5 | 23.4*
Clc1cccc(N/N=C/c2ccc(N3CCOCC3)cc2)c1 | -13.6% | -61.0% | 31.6 | 37.7*
CCOC(=O)c1sc(NC(=O)CCN2C(=O)c3ccccc3C2=O)c(C(=O)OCC)c1C | 12.5% | 9.4% | 22.0 | 12.6*
O=C(NCc1ccccc1)c1cncc(Br)c1 | -4.3% | -7.5% | 3.1 | 12.6
CCCCCCCCCC(=O)N/N=C/c1ccc(C)s1 | -5.3% | 0.4% | -9.8 | 4.0
C/C(=N/NC(=O)c1ccccn1)c1ccncc1 | -1.3% | 0.0% | 91.7* | 36.0*
Cc1occc1C(=O)N=Nc1c(O)[nH]c2ccc(Br)cc12 | -24.9% | 0.4% | 74.8* | 32.9*
Nc1nnc(SCCCC(=O)c2ccc(Br)cc2)s1 | 11.7% | 1.6% | 66.5* | 57.7*
CN=C(Nc1ccc(Cl)cc1)c1ccc(C(F)(F)F)cc1 | -5.9% | -14.9% | 26.8 | 14.7*
SMILES | SARS PLpro yeast | NS1 function inh | Shiga toxin inh | Cycloheximide cs
Cc1ccccc1S(=O)(=O)Oc1ccc2ccc(O)cc2c1 | -5.0% | -35.7% | x | 32.5*
CN1CCN(C(=O)c2cc3c(s2)-c2ccccc2S(=O)(=O)C3)CC1 | -2.9% | -10.4% | 11.0 | 7.3
CCOC(=O)C1=C(CSc2nc(-c3ccccc3)ccc2C#N)OC(N)=C(C#N)C1c1ccc(OC)cc1 (stereo not given) | 0.3% | u | 62.8 | 62.8*
CCC(=O)N1CCN(c2ccc(NC(=O)c3ccc([N+](=O)[O-])o3)cc2)CC1 | -1.1% | -0.7% | 32.7* | 21.4*
O=C(Nc1ccccc1F)c1ccc([N+](=O)[O-])s1 | -10.5% | x | 83.3 | 38.4*
C=CCn1cc(/C=N\NC(=O)c2cc3c(ccc4ccccc43)o2)c2ccccc21 | -3.7% | 17.9% | 15.0 | -3.7
Cc1ccc2nc(COc3ccc(Cl)cc3)cc(=O)n2c1 | 2.4% | x | 98.5* | 41.3*
O=c1nc(Nc2ccccc2)oc2ccccc12 | -7.3% | -4.1% | 53.4* | 38.3*
CCCN(CC(=O)Nc1ccc(F)c(F)c1F)CC(=O)Nc1c(C)n(C)n(-c2ccccc2)c1=O | -1.9% | x | x | x
Cc1ccc(C(=O)N/C(=C\c2ccc3c(c2)OCO3)C(=O)Nc2ccc(C(=O)O)cc2)cc1 | 2.3% | x | 39.0* | 13.7
CN(C)c1ccc(C2CC(=O)OC3=C2C(=O)CC(C)(C)C3)cc1 (stereo not given) | 1.7% | x | -5.3 | -1.3
CN(C)CCn1c(CO)nc2c1c(=O)n(C)c(=O)n2C | x | 8.3% | x | x
CN1CCc2nc(NC(=O)c3cccc(S(=O)(=O)N4CCc5ccccc54)c3)sc2C1 | -2.7% | u | -13.8 | -0.1
CCN(Cc1ccncc1)C(=O)c1cc(COc2ccc(OC)cc2Cl)on1 | -5.0% | -16.9% | 99.5* | 42.5*
CC1C/C(=N/NC(=O)c2ccc(CSc3nc4ccccc4[nH]3)cc2)CC(C)(C)C1 (stereo not given) | 6.3% | u | 16.7 | 5.7
Cc1ccc(N2C(=O)C3C4C=CC(CC4)C3C2=O)c([N+](=O)[O-])c1 (stereo not given) | 0.1% | 3.7% | -10.1 | -2.5
Cc1ccccc1-c1nc(-c2ccccn2)no1 | -19.9% | -0.3% | 4.8 | -0.8
CC(Oc1ccc(Br)cc1)C(=O)Nc1ccc(N2CCOCC2)cc1N1CCOCC1 (stereo not given) | -2.9% | x | x | x
O=C1C(=O)N(CCCn2ccnc2)C(c2cccnc2)/C1=C(/O)c1ccc(Br)cc1 (stereo not given) | x | 6.6% | x | x
COc1ccc(C(=O)/C=C/Nc2ccc(S(=O)(=O)Nc3nc(C)cc(C)n3)cc2)c(OC)c1 | -1.3% | -0.5% | 44.2 | 1.3
COc1cc(/C=N/NC(N)=O)ccc1OC(=O)c1ccc(C)cc1 | -0.3% | 2.4% | -0.5 | 10.2
O=C(CSc1nnc(-c2ccc(F)cc2)o1)Nc1ccc(S(=O)(=O)N2CCCCCC2)cc1 | -4.0% | 4.3% | -19.3 | -5.0
O=C(CN1C(=O)c2ccccc2C1=O)OCC(=O)c1ccccc1 | -7.1% | x | x | x
COc1cccc(C(=O)OCCN2C(=O)c3ccccc3C2=O)c1OC | 0.2% | -28.3% | 32.5 | 7.6
CC(C)COc1ccc(C(=O)OCCN2CCOCC2)cc1 | 3.5% | -2.6% | 36.3* | 25.0*
SMILES | SARS PLpro yeast | NS1 function inh | Shiga toxin inh | Cycloheximide cs
CCCCNC(=S)NNC(=O)c1cc(-c2ccncc2)nc2ccccc12 | -0.4% | -38.4% | 24.1 | 19.0*
CC(=NCCN1CCCCC1)c1c(O)[nH]c(=O)[nH]c1=O | 0.3% | -2.6% | 87.1* | 20.5
COC(=O)c1cc(-c2c(-c3cc(OC)c(OC)c(OC)c3)noc2C)cc([N+](=O)[O-])c1 | -3.0% | 3.1% | 17.2 | 1.0
N#CC1=C(N)Nc2nc3ccccc3n2C1c1ccc(Cl)cc1 (stereo not given) | -16.2% | 1.1% | -2.4 | -1.1
O=C(Nc1nccs1)c1ccccc1Br | -1.0% | 25.4% | 30.3 | 27.6*
CCOc1ccc(N=C(C)C2=C(O)c3ccccc3C2=O)cc1 | 0.1% | -37.5% | 193.8* | 43.4*
COc1ccc(C(=O)OCC(=O)c2ccc[nH]2)c(OC)c1 | 0.0% | x | x | x
O=C(CSc1nnc(-c2ccccn2)o1)Nc1ccc(F)cc1 | -0.1% | -9.0% | 24.5* | 10.4
CCN(CC)C(=O)Oc1ccc2c(=O)c(-c3ccccc3)coc2c1 | 1.5% | -3.8% | 84.8* | 50.3*
Cc1cccc(CSc2cn(CC(=O)N3CCOCC3)c3ccccc23)c1 | -42.1% | -5.4% | 63.7* | 42.5*
CN(C)c1ccc(C(=O)NN2C(=O)c3ccccc3C2=O)cc1 | -0.5% | x | 43.4 | 15.2*

High-throughput results deposited in PubChem BioAssay by National Center for Advancing Translational Sciences (NCATS).
